Compound activity: PubChem, several laboratories
M1 antagonist: blocks the rat M1 muscarinic receptor response to acetylcholine; P08482; CHO-M1 cells, Fluo-4 calcium, ACh EC80 antagonist mode; stronger effect = lower value; B-score at 10 µM; 64,000 tested, 3.4% active; AID 628;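 active means calcium fluorescence response, raw or row-and-column corrected B-score, differing from the plate sample mean either way at a set confidence level, mostly lower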
Target sequence (P08482 whole entry, looked up): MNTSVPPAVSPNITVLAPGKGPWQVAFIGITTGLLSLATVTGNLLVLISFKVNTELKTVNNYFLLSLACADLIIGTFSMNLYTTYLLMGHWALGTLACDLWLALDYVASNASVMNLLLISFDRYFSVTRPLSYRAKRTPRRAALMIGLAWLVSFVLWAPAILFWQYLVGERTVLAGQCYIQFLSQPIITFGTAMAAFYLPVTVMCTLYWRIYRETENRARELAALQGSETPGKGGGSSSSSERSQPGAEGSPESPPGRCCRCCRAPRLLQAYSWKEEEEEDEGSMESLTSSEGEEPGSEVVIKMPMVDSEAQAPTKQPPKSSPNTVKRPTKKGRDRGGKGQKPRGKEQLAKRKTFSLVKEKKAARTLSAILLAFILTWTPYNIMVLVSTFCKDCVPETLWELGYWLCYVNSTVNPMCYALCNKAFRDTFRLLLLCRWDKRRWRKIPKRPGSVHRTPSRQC
PTK2B oligo ant: antagonists of human Pyk2 oligomerization; AID 1347419; Q293 cells, Pyk2 FERM NanoBiT luminescence; stronger effect = lower value; z-score (the deposit names both 25 µM and 10 µM); 99,000 tested, 0.83% active;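 active means Z-score of -3 or lower, scaled per plate to the spread of control and sample wells; inactive means z-score above -3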;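 further: negative z-score means lost luminescence so less FERM oligomerization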
Cav3 T inh: inhibitors of human Cav3.2 T-type calcium channel | Cav3.2-expressing cells, Fluo-4 calcium fluorescence FDSS; stronger effect = lower value | 100,000 tested, 4% active | O95180 | B-score at 10 µM;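 active means single-dose well whose peak fluorescence ratio is a statistical outlier from its plate by either plate-standardised score or position-corrected B-score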
M1 agonist: agonists of M1 muscarinic receptor. CHO-M1 cells, Fluo-4 calcium fluorescence, agonist mode; stronger effect = higher value. B-score at 10 µM. 64,000 tested, 3% active. AID 626;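 active means fluorescence rise, raw or as B-score row- and column-corrected plate score, outside the 99.7% band of its plate's samples, either direction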
M1 agonist conf: rat M1 muscarinic agonism, confirmation; shares compounds with M1 agonist; CHO-M1 cells, Fluo-4 calcium fluorescence, agonist mode; actives lie on both sides; fluorescence change (max-min) at 10 µM; 1,700 tested, 19% active; AID 1488;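 active means fluorescence change differs from the solvent-only DMSO control mean at a set confidence level in both duplicate runs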;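 further: an EC20 dose of acetylcholine follows compound addition during the same imaging run; raw fluorescence intensity difference in instrument units with no normalization to controls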
M4 agonist ctr: activates rat M4 receptor in counter-screen for M1 agonists. shares compounds with M1 agonist. fluorescence change (max-min) at 10 µM. 1,700 tested, 9% active. AID 1741. CHO M4/Gqi5 cells, Fluo-4 calcium fluorescence, agonist mode; actives lie on both sides;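 active means fluorescence change differing from the plate's solvent-only control wells at 99.7% confidence in both duplicates, whether higher or lower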
Numbers without * were called inactive; · = no result given. Rows were chosen to be rich in hits. Some 7.1% of all compounds tested hit in one or more screens of this group.

SMILES	M1 antagonist	PTK2B oligo ant	Cav3 T inh	M1 agonist	others
CC(C)C(=O)c1cn(Cc2ccccc2C#N)c2ccccc12	-0.0916	-1.48	-5.63*	-0.643
COC(=O)C1=C(c2ccc(S(C)(=O)=O)cc2)C[C@@H]2CC[C@H]1N2C(=O)NCC1CC1	·	·	0.414	·
CCn1c(O)c(C=Nc2ccc(N3CCOCC3)c(Br)c2)c(=O)n(CC)c1=S	·	-0.18	·	·
Cc1ccc(S(=O)(=O)Nc2cc(C(=O)N3CCC4(CC3)OCCO4)ccc2N2CCCCC2)cc1	-0.416	-1.48	-2.97	2.8*	M1 agonist conf=-9.92;M4 agonist ctr=-19.7
COCCCNC(=O)c1c(NC(=O)c2ccccc2)n(Cc2ccccc2)c2nc3ccccc3nc12	·	-0.02	-5.69*	·
Nc1ccncc1	·	·	0.52	·
CCOC(=O)C1C2c3ccccc3O[C@@]1(C)N=C1SCC(=O)N12 (stereo partly drawn)	1.13*	-0.58	1.77	-0.166
CC(C)OCCCNC(=O)c1c(N)n(CC2CCCO2)c2nc3ccccc3nc12 (stereo not drawn)	-0.0724	0.15	-4.48*	0.022
CC(=O)N(C)CC#CCN1CCCC(CO)C1 (stereo not drawn)	·	·	0.575	·
CCOC(=O)C(O)(c1ccc(N(CC)S(=O)(=O)c2ccccc2)cc1)C(F)(F)F (stereo not drawn)	-0.753	-1.67	-5.14*	0.222
CN(C)[C@@H]1C(=O)C(C(N)=O)=C(O)[C@@]2(O)C(=O)C3=C(O)c4c(O)cccc4[C@@](C)(O)[C@H]3[C@H](O)[C@@H]12	-0.0483	·	-3.75*	-0.273
CCN1/C(=C\C=C\C2=[N+](CC)c3ccccc3C2(C)C)C(C)(C)c2ccccc21	·	-3.37*	·	·
CCCNC(=O)c1c(N)n(CC2CCCO2)c2nc3ccccc3nc12 (stereo not drawn)	-0.767	0.12	-6.16*	-0.805
CCN1C[C@]2(CO)CC[C@H](OC)[C@@]34C5C[C@H]6[C@H](OC)C5[C@](O)(C[C@H]6OC)[C@@H](C(OC)C23)[C@@H]14 (stereo partly drawn)	·	·	-0.392	·
COc1cc2c(cc1OC)C13CCN4CC5=CCOC6CC(=O)N2C1C6C5CC43 (stereo not drawn) (tested in a mixture with another compound)	·	·	0.731	·
CCOC(=O)N(CC)c1ccc(C(O)(C(=O)OCC)C(F)(F)F)cc1 (stereo not drawn)	-0.875	0.23	-1.26	0.00652
O=C(c1c[nH]cc1-c1ccccc1)c1cccc2ccccc12	·	0.08	0.875	·
CCOc1cc(/C=C2/C(=O)NC(=O)N(c3ccc(CC)cc3)C2=O)ccc1OC(=O)c1cccs1	·	1.68	1.51	·
CCN(c1ccc(C(O)(C(=O)OC)C(F)(F)F)cc1)S(=O)(=O)c1ccccc1 (stereo not drawn)	-0.478	-1.49	-2.91*	-1.05
CCN(C(=O)Oc1ccccc1)c1ccc(C(O)(C(=O)OC)C(F)(F)F)cc1 (stereo not drawn)	·	-2.48	·	·
O=c1c2ccccc2nc(-c2cccs2)n1-c1ccccc1	·	-0.39	-0.953	·
COc1ccc(N=C(C)c2c(O)n(C3CCCCC3)c(=O)[nH]c2=O)c(OC)c1	1.67	-3.35*	-0.802	0.569
O=c1c2ccccc2nc(N2CCCC2)n1-c1ccc(Cl)cc1	-0.707	-0.29	-4.58*	0.652
CC(=O)C1C2c3ccccc3OC1(C)N=c1s/c(=C/c3cnn(C)c3)c(=O)n12 (stereo not drawn)	0.0332	-0.3	1.47	0.144
CC(C)OC(=O)c1c(N)n(CC2CCCO2)c2nc3ccccc3nc12 (stereo not drawn)	0.0361	-0.01	0.471	0.277
SMILES	M1 antagonist	PTK2B oligo ant	Cav3 T inh	M1 agonist	others
Cc1ccc(-n2nc(C)c3c2NC(=O)CSC3c2ccc3c(c2)OCO3)cc1 (stereo not drawn)	0.291	-0.51	-8.38*	-2.06
CC(=Nc1ccc2c(c1)CCC2)c1c(O)n(C2CCCCC2)c(=O)[nH]c1=O	1.26	-0.92	-1.44	0.381
C[C@@]12N[C@@H](Cc3ccccc31)c1ccccc12	·	·	0.112	·
CCn1c(O)c(C=Nc2ccc(N3CCOCC3)cc2)c(=O)n(CC)c1=S	·	-1.66	-4.48*	·
CCn1nc(-c2cccs2)nc2c(=O)n(C)c(=O)nc1-2	0.167	-3.33*	·	0.323
CCOC(=O)c1c(NC(=O)c2c(N)n(CCCOC)c3nc4ccccc4nc23)sc2c1CCCC2	·	-0.52	0.198	·
